A number with no mark means an inactive call. Inconclusive results are not listed. Where a call stands in place of a potency, no number is given. Active and inactive are the calls of the source. Unless noted, calls come from the whole dose curve; as a rule, active = well fitted curve in the direction sought with a large enough effect; inconclusive = small, poorly fitted or top-dose-only effect, or another doubt; inactive = no such curve, though single readings can be large; an effect the other way counts as inactive or inconclusive.

Alpha-galactosidase (Coffea arabica), sequence (Q42656 whole entry, looked up): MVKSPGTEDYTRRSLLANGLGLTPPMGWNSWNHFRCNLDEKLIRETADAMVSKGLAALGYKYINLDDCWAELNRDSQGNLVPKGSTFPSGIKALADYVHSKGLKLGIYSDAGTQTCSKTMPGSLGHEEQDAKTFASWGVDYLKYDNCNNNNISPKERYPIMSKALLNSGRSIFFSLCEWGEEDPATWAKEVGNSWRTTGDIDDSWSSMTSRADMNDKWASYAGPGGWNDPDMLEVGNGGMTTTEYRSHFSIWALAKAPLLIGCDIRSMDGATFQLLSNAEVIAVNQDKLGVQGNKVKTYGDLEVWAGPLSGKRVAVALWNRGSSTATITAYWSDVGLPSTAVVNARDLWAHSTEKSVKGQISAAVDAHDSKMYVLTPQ

The first experiment addresses Alpha-galactosidase (Coffea arabica) (UniProt Q42656). Description: Counterscreen for Glucocerebrosidase Inhibitors: qHTS Assay for Coffee Bean alpha-Galactosidase at pH 4.5 (AID 957). As to conditions: purified coffee bean alpha-galactosidase, fluorogenic substrate; series mostly up to 76.9 µM. The method in brief: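 Green coffee bean enzyme (2 nM final) was incubated with compounds (0.7 nM to 77 uM) and 4-methylumbelliferyl alpha-D-galactopyranoside (80 uM final) in 50 mM citric acid, 0.005% Tween-20, pH 4.5, 20 min at room temperature; AC50 from Hill fits.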
A general note: A counterscreen serves to expose hits that act by an unwanted route or on another target.
For `COCCCCC(=NOCCN)c1ccc(C(F)(F)F)cc1`, the outcome was inactive.

Regarding `NC[C@@H]1O[C@H](C23CC4CC(CC(C4)C2)C3)Cc2c1ccc(O)c2O`, the compound was called inactive.

Regarding `CCN(CC)CCCCCCCCOC(=O)c1cc(OC)c(OC)c(OC)c1`, the result was inactive.

Another experiment shares this target. Description: Counterscreen for Glucocerebrosidase Inhibitors: qHTS Assay for Coffee Bean alpha-Galactosidase at pH 5.9 (AID 998). As to conditions: coffee bean alpha-galactosidase enzyme assay; series mostly up to 76.9 µM. The method in brief: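 Green coffee bean enzyme (2 nM) with 4-methylumbelliferyl alpha-D-galactopyranoside (80 uM) in 50 mM citric acid, 0.005% Tween-20, pH 5.9, 20 min at room temperature; compounds 0.7 nM–77 uM. Stopped at pH 10, fluorescence Ex365/Em440; Hill-fit AC50.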
Turning to `COCCCCC(=NOCCN)c1ccc(C(F)(F)F)cc1`, the outcome was inactive.

Regarding `C=C[C@H]1CN2CC[C@@H]1C[C@@H]2[C@@H](O)c1ccnc2ccc(OC)cc12`, the compound was classed as inactive.

As for `NC[C@@H]1O[C@H](C23CC4CC(CC(C4)C2)C3)Cc2c1ccc(O)c2O`, the compound was called inactive.

For the compound `CCN(CC)CCCCCCCCOC(=O)c1cc(OC)c(OC)c(OC)c1`, the result was inactive.

System in the next experiment: not listed separately
Description: Inducers of the Endoplasmic Reticulum Stress Response (ERSR) in human glioma: Validation (AID 504836). As to conditions: human glioma cells, ER stress response reporter; series mostly up to 38.3 µM. A digest of the protocol:
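Stably transfected U87-MG glioma cells carrying a GRP78-based luciferase sensor; 16 h compound incubation. Luminescence end-point read 10 min after Bright-Glo addition at room temperature.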
Consider `C=CCNc1ncnc2ccc(Br)cc12`, for which the call was inactive.

As for `NC[C@@H]1O[C@H](C23CC4CC(CC(C4)C2)C3)Cc2c1ccc(O)c2O`, the compound was called inactive.

For `CCN(CC)CCCCCCCCOC(=O)c1cc(OC)c(OC)c(OC)c1`, the outcome was inactive.

Turning to `CN(C)CCCc1cc(C(=O)Nc2ccc(-c3ccncc3)cc2)ccc1O`, the compound was called inactive.

For `c1ccc(C(NCCNC(c2ccccc2)c2ccccc2)c2ccccc2)cc1`, the compound was classed as inactive.

System in the next experiment: not listed separately
Description: qHTS for Inhibitors of the Functional Ribonucleoprotein Complex (vRNP) of Lassa (LASV) Arenavirus: LASV Primary Screen - GLuc reporter signal (AID 1347082; calls by dose curve; tested in HEK293 reporter line; note: nearly all actives have a fitted effect of over 60% in size; note: potency is the fitted concentration of half-maximal effect). As to conditions: LASV minigenome vRNP, Gaussia luciferase reporter; series mostly up to 57.5 µM. A general note: In qHTS, concentration-response curves come from the screen itself.
For `COc1ccc(CCC(=O)c2c(O)cc(O[C@@H]3O[C@H](CO)[C@@H](O)[C@H](O)[C@@H]3O[C@@H]3O[C@@H](C)[C@H](O)[C@@H](O)[C@@H]3O)cc2O)cc1O`, the Potency is 7.69 µM (active).

For the compound `CCNC(=O)c1cc2c(-c3cc(OCCN4CCCC4)c(Cl)cc3Cl)nc(N)nc2s1`, the Potency was 4.85 µM (active).

As to `COCCCCC(=NOCCN)c1ccc(C(F)(F)F)cc1`, the Potency entry is “inactive”.

In the case of `COc1ccc(-c2cc3c(C)nc(N)nc3n(C3CCC(OCCO)CC3)c2=O)cn1` (configuration not stated), the Potency was 0.153 µM (active).

For `C=C1C2[C@H](OC(C)=O)[C@@H]3CC(=O)[C@]4(C)OC[C@@]3(C)[C@@]4(O)[C@@H](OC(C)=O)[C@H](OC(C)=O)[C@@]2(COC(=O)c2ccccc2)[C@@H](OC(C)=O)C[C@@H]1O` (some centres not stated), the Potency entry was “inactive”.

In the case of `COc1cc(Cl)cn2c(-c3cccc(NC4CNC4)n3)cnc12`, the Potency result was “inactive”.

For the compound `COc1cc2c(cc1OC)CN(CCc1ccc(NC(=O)c3cc(OC)c(OC)cc3NC(=O)c3cnc4ccccc4c3)cc1)CC2`, the Potency result is “inactive”.

Take `C=CCNc1c(O)cc2c(O)c1C[C@@H](C)C[C@H](OC)[C@@H](O)[C@@H](C)C=C(C)[C@H](OC(N)=O)[C@@H](OC)C=CC=C(C)C(=O)N2`: the Potency is 10.9 µM (active).

In the case of `Cc1cc(OCCCS(C)(=O)=O)cc(C)c1-c1cccc(COc2ccc3c(c2)OC[C@H]3CC(=O)O)c1`, the Potency entry is “inactive”.

On to `C[C@]12C=CC(=O)C=C1CC[C@@H]1[C@@H]2CC[C@]2(C)C(=O)CC[C@@H]12`, for which the Potency result was “inactive”.

Consider `CCCCCCCCCCCCCCCC(N)=O`, for which the activity change, negative = inhibition was 1.8% [at 5.82 µM].

As for `O=C(CCCCCCNC(=O)c1cnc(N(c2ccccc2)c2ccccc2)nc1)NO`, the Potency entry is “inactive”.

Consider `CC(=O)/C=C/C1C(C)=CCC(C)C1(C)C` (configuration not stated), for which the Potency result was “inactive”.

Consider `COc1cc(C(=O)O[C@@H]2CC(C)=CC[C@@]3(C)CC[C@](O)(C(C)C)[C@H]23)ccc1O`, for which the Potency result was “inactive”.

Consider `CC(C)(C)Cn1c(N)nc2ccc(-c3[nH]c(C(C)(C)C)nc3-c3ccc(F)cc3)nc21`, for which the Potency entry is “inactive”.

For `CC(=O)O[C@@H]1/C=C/[C@](C)(O)C[C@@H](C)C/C=C/[C@H]2[C@H](O)C(C)=C(C)[C@H]3[C@H](Cc4ccccc4)NC(=O)[C@@]123`, the Potency result is “inactive”.

With `NC(=O)c1cccc2cn(-c3ccc([C@@H]4CCCNC4)cc3)nc12`, the Potency result was “inactive”.

`CC(C)(N)c1ccc(-c2nc3ccccc3nc2-c2ccccc2)cc1`: the Potency result was “inactive”.

Consider `Nc1ncnc2c1ncn2[C@@H]1O[C@H](CO)C[C@@H]1O`, for which the Potency entry was “inactive”.

`CCCCCC[C@@H](O)C/C=C\CCCCCCCC(=O)O`: the Potency result is “inactive”.

For `C=C(C)[C@@]12OC3(c4ccccc4)O[C@@H]1[C@@H]1[C@@H]4O[C@]4(CO)[C@@H](O)[C@]4(O)C(=O)C(C)=C[C@H]4[C@@]1(O3)[C@H](C)[C@H]2OC(=O)/C=C/C=C/c1ccccc1`, the Potency entry is “inactive”.

On to `C=CCNc1ncnc2ccc(Br)cc12`, for which the Potency entry was “inactive”.

Regarding `C=C[C@H]1CN2CC[C@@H]1C[C@@H]2[C@@H](O)c1ccnc2ccc(OC)cc12`, the Potency entry is “inactive”.

As to `O=C1c2ccccc2C(=O)N1Cc1ccccc1`, the Potency entry is “inactive”.

On to `CCCCC/C=C\C\C=C/C=C/C=C/[C@@H](O)[C@@H](O)CCCC(=O)O`, for which the activity change, negative = inhibition is -2.59% [at 0.757 µM].

With `COc1c2ccoc2c(OC[C@@H](O)C(C)(C)OC)c2oc(=O)ccc12`, the Potency entry was “inactive”.

`Cc1ncc(C[n+]2csc(CCO)c2C)c(N)n1`: the Potency entry is “inactive”.

Take `COc1cc(F)c(F)c(Nc2ccc(I)cc2F)c1NS(=O)(=O)C1(C[C@H](O)CO)CC1`: the Potency result is “inactive”.

Regarding `COc1ccc(-c2cc3nccn3c(Nc3ncccc3C(N)=O)n2)cc1OC`, the Potency entry is “inactive”.

Consider `Cc1ccc(NC(=O)Nc2cc(C(F)(F)F)ccc2F)cc1Nc1ccc2c(c1)NC(=O)C2=Cc1ccc[nH]1`, for which the Potency was 30.6 µM (active).

In the case of `COc1cccc2c1cc([N+](=O)[O-])c1c(C(=O)O)cc3c(c12)OCO3`, the Potency result is “inactive”.

For the compound `NC[C@@H]1O[C@H](C23CC4CC(CC(C4)C2)C3)Cc2c1ccc(O)c2O`, the Potency result was “inactive”.

Take `CC(C)(C)NC(=O)[C@H]1CN(Cc2cccnc2)CCN1C[C@@H](O)C[C@@H](Cc1ccccc1)C(=O)N[C@H]1c2ccccc2C[C@H]1O`: the Potency result was “inactive”.

With `O=C1NC(=O)C(c2cnc3ccccn23)=C1c1cn2c3c(cccc13)CN(C(=O)N1CCOCC1)CC2`, the Potency result is “inactive”.

For `CCN(CC)CCCCCCCCOC(=O)c1cc(OC)c(OC)c(OC)c1`, the Potency entry was “inactive”.

With `CC#CCn1c(N2CCC[C@@H](N)C2)nc2c1c(=O)n(Cc1nc(C)c3ccccc3n1)c(=O)n2C`, the Potency entry was “inactive”.

As for `COc1cc2ncn(-c3cc(OCc4ccccc4S(C)(=O)=O)c(C#N)s3)c2cc1OC`, the Potency result is “inactive”.

On to `CN(C)CCCc1cc(C(=O)Nc2ccc(-c3ccncc3)cc2)ccc1O`, for which the Potency result was “inactive”.

With `NC(=O)c1c[nH]c2ccccc12`, the Potency entry is “inactive”.

With `c1ccc(C(NCCNC(c2ccccc2)c2ccccc2)c2ccccc2)cc1`, the Potency entry was “inactive”.

Source of the values: PubChem BioAssay (NCATS).
